Assay outcomes (PubChem)
D3 ag = activates the human D3 dopamine receptor; P35462; D3R DiscoveRx beta-arrestin cells, luminescence, 90 min; max activation, %; hit rate 0.58% among 410,000; in the data active = max activation above about 30%
Target sequence (P35462 whole entry, looked up): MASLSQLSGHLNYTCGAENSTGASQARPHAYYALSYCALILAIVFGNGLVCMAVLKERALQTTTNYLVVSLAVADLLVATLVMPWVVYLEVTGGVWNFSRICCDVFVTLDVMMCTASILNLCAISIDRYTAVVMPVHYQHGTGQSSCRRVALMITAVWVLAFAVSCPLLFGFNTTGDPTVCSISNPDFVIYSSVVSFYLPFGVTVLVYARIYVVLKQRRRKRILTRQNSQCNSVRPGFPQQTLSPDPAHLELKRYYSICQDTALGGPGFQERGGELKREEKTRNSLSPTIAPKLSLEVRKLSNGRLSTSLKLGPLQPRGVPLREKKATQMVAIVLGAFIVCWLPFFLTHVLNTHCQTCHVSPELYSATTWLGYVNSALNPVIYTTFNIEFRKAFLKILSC
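Agonist mode: compounds and dopamine controls were applied to plated cells for 90 min at 37 degrees C after an overnight attachment at 1500 cells/well. Luminescent read-out followed 30 - 60 minutes at room temperature with DiscoveRx detection reagent.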
ATXN2 expr inh = inhibitors of ATXN2 expression | HEK-293 ATXN2-luciferase reporter, luminescence, 24 h | Potency, µM (titrated, usually from 57 µM), most hits filed as inhibitors | hit rate 0.72% among 360,000 | AID 1745845; note: nearly all actives have a fitted effect of over 55% in size
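qHTS (up to 57 uM final) was run with 24 h compound exposure of reporter cells at 37 °C. Each well was multiplexed: SteadyGlo luminescence measured ATXN2-luciferase expression after a fluorogenic Gly-Phe-AFC viability readout (25 uM final).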
IL-1B inflam inh = inhibitors of inflammasome signaling (IL-1 beta secretion); THP-1 LPS/ATP IL-1B secretion, AlphaLISA, 16 h; hits give low values; activity change, % at 57.5 µM; hit rate 4.7% among 360,000; AID 743279; in the data active = activity change below about -50%; inconclusive = mostly about -30% to -49%
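THP-1 cells pretreated 1 hr with compounds (up to 57.5 uM final), then stimulated with LPS (250 ng/mL final) plus ATP (1.25 mM final); secreted IL-1B measured by AlphaLISA after 16 hr, decreased signal indicating inhibition.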
S2 tox = cell viability loss in ATXN counter-screen. hit rate 0.49% among 400,000. S2 cells (HEK-293 line with an ATXN2-luciferase reporter) viability, CellTiter-Fluor protease fluorescence, 24 h. Potency, µM (doses to about 56.7 µM), most hits filed as cytotoxic; note: nearly all actives have a fitted effect of over 40% in size
Integrin act MD = activators of alpha7 integrin expression for muscular dystrophy. alpha7betagal myoblasts, beta-gal FDG fluorescence, 48 h. Potency, µM (doses to about 38.3 µM), hits mostly activators. hit rate 0.064% among 350,000; note: nearly all actives have a fitted effect of over 60% in size
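Alpha7betagal+/- myoblasts (passage 13) were plated 16-24 hr, then exposed to compounds (1:260 dilution of DMSO stock) for 48 hours at 37C. After MPER lysis, β-galactosidase reporter activity was read as FDG fluorescence (ex 480/em 540) after 30 minutes.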
D3 antag = blocks the human D3 dopamine receptor | hit rate 2.5% among 360,000 | AID 652054 | max response, negative = inhibition, % | D3R cells, DiscoveRx beta-arrestin luminescence, antagonist mode; hits give low values; in the data active = max response below about -50%; inconclusive = no clear call, values can overlap the other calls
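Cells plated overnight at 1500 cells/well, then exposed to library compounds with dopamine controls for 90 minutes at 37 degrees C. DiscoveRx reagent added for 30–60 minutes at room temperature; luminescence read, quantitative HTS format.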
Of the large screens only hits and unclear results are named; the others gave an inactive call; ! = not active in a repeat. An excerpt weighted towards active compounds, which were near 7% of everything screened. Unless noted, calls come from the whole dose curve; as a rule, active = well fitted curve in the direction sought with a large enough effect; inconclusive = small, poorly fitted or top-dose-only effect, or another doubt; inactive = no such curve, though single readings can be large; an effect the other way counts as inactive or inconclusive.

CCC(CO)Oc1cc(NCc2ccc(O)cc2)c2ncn(C(C)C)c2c1 (stereo not given)	none
C=C1CC[C@@H]2[C@](C)(CO)[C@H](O)CC[C@@]2(C)[C@@H]1C/C=C1/C(=O)OCC1O (stereo not given in full)	ATXN2 expr inh inconclusive, IL-1B inflam inh -87, S2 tox inconclusive (no result: Integrin act MD)
Cn1c(SCC(=O)N/N=C/C=C\c2ccccc2[N+](=O)[O-])nc2ccccc21	none
CCn1c(CNC(=O)c2ccccc2OC)nnc1SCC(=O)c1ccc(F)cc1	none
Cc1c(CN2CCCC(C(=O)Nc3cccc(-n4cccn4)c3)C2)cnn1C (stereo not given)	Integrin act MD inconclusive (no result: ATXN2 expr inh, S2 tox)
CS(=O)(=O)N1CCC(C(=O)NNC(=O)Nc2ccc(F)c(Cl)c2)CC1	none
O=C(N/N=C/c1cc([N+](=O)[O-])ccc1O)C1CCCCC1	ATXN2 expr inh inconclusive, D3 antag -88
Cc1ccc(-c2cc(C(=O)N/N=C/c3ccccc3O)n[nH]2)o1	ATXN2 expr inh 20µM, S2 tox inconclusive
CC1CCCN(CCCNC(=O)c2cc3c(Cl)nc4ccccc4c3s2)C1 (stereo not given)	ATXN2 expr inh inconclusive, S2 tox inconclusive, D3 antag -65 (no result: IL-1B inflam inh)
CCN1C(=O)[C@@H]2[C@H](C1=O)[C@@H]1C(=O)Nc3ccccc3C(=O)N1[C@@H]2c1cccc(C)c1	D3 ag 44.6
FC(F)(F)c1cccc(Cc2noc(CN3CCC(c4ccncc4)CC3)n2)c1	ATXN2 expr inh inconclusive
N#Cc1c(-c2ccc(Cl)cc2)cc(-c2cccs2)nc1SCC(=O)O	none
O=C(Nc1ccccc1F)c1ccc2c(c1)CCN2S(=O)(=O)c1ccccc1	IL-1B inflam inh -68.6
Cc1cc(C)c2nc(C)cc(Nc3ccc(C(=O)NCCO)cc3)c2c1	IL-1B inflam inh -90, Integrin act MD inconclusive
Cc1ccc[n+](CC(=O)Nc2c(Cl)cc(Cl)cc2Cl)c1	none
CCOC(=O)C1CCCN(C(=O)C2CCN(c3nnc(C)c4c(C)n(-c5ccccc5)nc34)CC2)C1 (stereo not given)	none (no result: IL-1B inflam inh, Integrin act MD, D3 antag)
COc1cc(Cl)ccc1OCc1cc(C(=O)N[C@H]2CCCCNC2=O)no1	none
COc1ccc(C(=O)C2CCCN(Cc3cn[nH]c3-c3ccc(F)cc3)C2)cc1OC (stereo not given)	none
C(C#CCCCCCCCCC[n+]1ccccc1)#CCCCCCCCCC[n+]1ccccc1	ATXN2 expr inh 7.08µM!, IL-1B inflam inh -94.9, S2 tox 12.6µM
CC1(C)C2CCC1(C)C(SC(=N)N)C2 (stereo not given)	IL-1B inflam inh -82, S2 tox inconclusive
Cc1cc([N+](=O)[O-])ccc1NC(=O)Nc1ccccc1F	IL-1B inflam inh -99
C(=C\c1ccccc1)/CN1CCN(Cc2ccc3c(c2)OCO3)CC1	D3 antag -61
CCOC(=O)C1=CN(Cc2cccc(F)c2)S(=O)(=O)NC1c1ccc2ccccc2c1 (stereo not given)	D3 antag -58.8
Cc1ccc(S(=O)(=O)N2CCc3cc(C(=O)N(C)Cc4ccccc4)ccc32)cc1	S2 tox 7.08µM (no result: IL-1B inflam inh, Integrin act MD, D3 antag)
Cc1ccc(-c2cn3nc(C)c(C)nc3n2)cc1	ATXN2 expr inh 6.3µM (no result: S2 tox)
COc1ccc(NC(=O)CSc2nc(C3CC3)nc3ccccc23)c(OC)c1	IL-1B inflam inh -59
O=C(Nc1ccc(F)cc1)c1ccc(Cn2nc(N3CCN(c4ccccc4)CC3)ccc2=O)o1	none (no result: ATXN2 expr inh, IL-1B inflam inh, S2 tox, Integrin act MD, D3 antag)
CCONc1ncnc2nonc12	none
C=CC[C@H]1CC(Cc2ccccc2)=C[C@H](CC=C)N1	IL-1B inflam inh -75.1
CS(=O)(=O)c1ccccc1-c1nnc(NC(=O)c2ccc3c(c2)OCCO3)o1	none (no result: ATXN2 expr inh, IL-1B inflam inh, S2 tox, Integrin act MD, D3 antag)
Cc1cc(F)ccc1-c1cc(C(=O)Nc2ccc(F)cc2)[nH]n1	D3 antag -58 (no result: Integrin act MD)
CCOC(=O)C(CC)/C(C)=N\NC(=O)c1ccccc1O (stereo not given)	S2 tox inconclusive
O=C(c1ccc(Cl)cc1)N1CCN(CCOc2ccccc2)CC1	D3 ag 84
O=C1CN(C(=O)CSc2nc(-c3ccccc3)cs2)c2ccccc2N1	none
COC(=O)c1ccc(Nc2cc(C)nc3ccccc23)cc1	ATXN2 expr inh inconclusive, IL-1B inflam inh -97, S2 tox inconclusive
CC(C)(C)Nc1nc(Cl)nc(NC(C)(C)C)n1	none
COc1ccc(NC(=O)CN(C)C(=O)c2ccc(N3CCCC3)c([N+](=O)[O-])c2)cc1	none
S=C(NCCCN1CCOCC1)NN=C1c2ccccc2-c2ccccc21	S2 tox inconclusive, D3 antag -71 (no result: ATXN2 expr inh)
COc1cccc(/C=N/n2c(N)c(S(=O)(=O)c3cccs3)c3nc4ccccc4nc32)c1	Integrin act MD inconclusive (no result: ATXN2 expr inh, S2 tox)
COc1ccc(OC)c(CCNC(=O)c2ccc3c(c2)c(C)c(C)n3Cc2ccccc2)c1	none (no result: ATXN2 expr inh, IL-1B inflam inh, S2 tox, Integrin act MD, D3 antag)
CN(C)S(=O)(=O)c1ccc(C(=O)Nc2ccc3c(c2)CCC3)cc1	S2 tox inconclusive (no result: ATXN2 expr inh)
O=C(Cn1nnc(-c2ccccc2)n1)N/N=C/c1cc([N+](=O)[O-])c(Cl)cc1Cl	none
Cc1cccc(CN2CCN(c3ccccn3)CC2)c1	D3 antag inconclusive
CC(=O)N1CCc2cc(Br)cc(S(=O)(=O)N3CCN(C(=O)c4ccco4)CC3)c21	none
Cn1c(NCc2ccncc2)nc2cc(-c3ccsc3)sc2c1=O	none (no result: Integrin act MD)
CCOC(=O)CNC(=O)CSc1ncnc2c1cnn2Cc1ccccc1	IL-1B inflam inh -100.4
Cc1ccc2oc(=O)c3cc(C(=O)NCCCN4CC(C)CC(C)C4)sc3c2c1 (stereo not given)	IL-1B inflam inh -83
CCOC(=O)c1c(NC(C)=O)sc2c1CCN(Cc1ccccc1)C2	none
CCOc1ccc2[nH]c3ncccc3c(=O)c2c1	IL-1B inflam inh -60 (no result: S2 tox)
CN(C)CCCN(Cc1ccccc1)C(=S)Nc1cccc(C(F)(F)F)c1	S2 tox inconclusive
Cc1ccc(/C=C(\NC(=O)c2ccccc2)C(=O)NCCN2CCOCC2)o1	none
CCN1CCS/C1=C\C=C\C1=[N+](CC)CCS1	ATXN2 expr inh inconclusive, S2 tox 24µM (no result: Integrin act MD)
Cc1ccccc1OCc1ccc(-c2nc(C#N)c(N3CCN(c4ccccc4)CC3)o2)o1	none (no result: ATXN2 expr inh, IL-1B inflam inh, S2 tox, Integrin act MD, D3 antag)
COc1ccc(Cl)cc1N(CC(=O)N1CCN(Cc2ccccc2)CC1)S(C)(=O)=O	D3 antag -57
OCC1(Cc2ccccc2)CCN(C2CCN(c3ccccc3F)CC2)CC1	IL-1B inflam inh -85.1, D3 antag inconclusive
COC(=O)[C@H](CCSC)NC(=O)Cn1ccc(NC(=O)OCc2ccccc2)nc1=O	none
Cc1ccc[n+](CC(=O)Nc2cc(C(F)(F)F)ccc2Cl)c1	D3 antag -79
NC(=O)C1CC(=O)N(c2ccc(OCc3ccccc3Cl)cc2)C1 (stereo not given)	none
O=[N+]([O-])c1ccccc1/C=C/CN1CCCCC1CO (stereo not given)	none
Cc1ccc([C@@H]2CC=C(C(=O)O)[C@H](c3ccc(F)cc3)N2S(=O)(=O)c2ccc(C)cc2)cc1	D3 antag -83
